# PubChem BioAssay AID2314 (National Center for Advancing Translational Sciences (NCATS), 2010)
# Screen size: about 300,000 compounds; about 37,000 (12%) were called active. Rule as the data show it: active = max response mostly above about 13% (no sharp cut-off); inactive = mostly below about 14%. Many of the other results were omitted from the sample, so actives are more common in it than they were.
# Assay: Cycloheximide Counterscreen for Small Molecule Inhibitors of Shiga Toxin; also: read at 38.3 µM for the half of the compounds with a filed dose; 0% is about no effect
# Details: cell reporter, cycloheximide protein synthesis inhibition counterscreen; hits give high values
row,Compound,max response
1,Cc1ccc(S(=O)(=O)NC(=O)c2cccc(C)c2)cc1,13.6% (inactive)
2,O=C(COc1ccc(Cl)cc1)NCc1nnc(SCC(=O)NCC2CCCO2)o1 (configuration not stated),1.5% (inactive)
3,NC(=O)N/N=C\c1cccs1,5.02% (inactive)
4,COC(=O)c1c(NC(=O)c2ccc(S(=O)(=O)N3CCOCC3)cc2)sc2c1CCN(C(C)C)C2,-1.08% (inactive)
5,CC(C)c1ccc(OCC(O)CN2CCN(c3ccccn3)CC2)cc1 (configuration not stated),-1.42% (inactive)
6,Cc1ccc(C(=O)N/N=C\c2cc(Br)c(Br)o2)cn1,3.37% (inactive)
7,CCn1c(CNC(=O)c2cc(OC)c(OC)c(OC)c2)cc2cc(C)ccc21,-0.507% (inactive)
8,CC(=O)c1ccc(NC(=O)CCc2nnc3ccc(NCc4ccco4)nn23)cc1,40.6% (active)
9,COc1cc(OC)cc(C(=O)NC(=S)N2CCN(c3ccc(C(F)(F)F)cc3[N+](=O)[O-])CC2)c1,4.72% (inactive)
10,O=[N+]([O-])c1ccc2c(c1)Nc1nc3ccccc3nc1N2,22.7% (active)
11,CC1=C[C@H]2Cc3cc(C)cc(C)c3S(=O)(=O)[C@@H]2C=C1,-2.12% (inactive)
12,O=C(Nc1ccc(Br)cc1)c1cccc(NC(=O)C2C3CC4OC(=O)C2C4C3)c1 (configuration not stated),14% (inactive)
13,CC1CN(C(=O)CN2C(=O)NC(C)(c3ccccc3)C2=O)CC(C)O1 (configuration not stated),-0.354% (inactive)
14,O=C(CN1C(=O)COc2ccc(Cl)cc21)N1CCOCC1,-0.636% (inactive)
15,Cn1nccc1C(=O)NC1CCCc2c1cnn2-c1ccc(F)cc1F (configuration not stated),-0.526% (inactive)
16,COc1ccc(Nc2oc(-c3ccccc3Cl)nc2C#N)cc1,9% (inactive)
17,CCOC(=O)c1c(-c2ccc(-c3ccccc3)cc2)csc1NC(=O)CCC(=O)O,-2.27% (inactive)
18,COc1ccc(Cc2nnc(NC(=O)c3ccc(OC)cc3OC)s2)cc1,31.5% (active)
19,O=S(=O)(NCc1cccnc1)c1ccc(Br)s1,-6.09% (inactive)
20,COc1ccc(OC)c(NC(=O)c2cccc(S(=O)(=O)N3CCN(C(C)=O)CC3)c2)c1,-2.4% (inactive)
21,Oc1ccc(Br)cc1/C=N/Nc1ccccn1,41.6% (active)
22,Cc1ccc(Nc2ccc(C(N)=O)cc2[N+](=O)[O-])cc1,14.3% (active)
23,O=C(CN1CCN(c2ncc(C(F)(F)F)cc2Cl)CC1)Nc1ccc2c(c1)OCO2,2.27% (inactive)
24,COc1cc(/C=N/Nc2ccc(C)cc2)cc(Br)c1O,7.52% (inactive)
25,CC(NC(=O)Cn1cc(C(F)(F)F)cc(Cl)c1=O)c1ccccc1 (configuration not stated),11.8% (inactive)

row,Compound,max response
1,CCOc1cc(CN2CCN(C(=O)CC(C)C)CC2)ccc1OC,-2.09% (inactive)
2,O=C(NCCc1ccccc1)C1CC1,13% (inactive)
3,CN(CC1CCCN(CCc2cccc(C(F)(F)F)c2)C1)C(=O)c1ccc2nc[nH]c2c1 (configuration not stated),7.92% (inactive)
4,CCc1c(C)nc2c(OC)cccc2c1Cl,10.5% (active)
5,Cc1cccc(OCC(O)CN2CCN(S(=O)(=O)c3ccc(C)cc3C)CC2)c1 (configuration not stated),6.97% (inactive)
6,CCSc1nsc(NC(=O)Nc2ccccc2OC)n1,29.3% (active)
7,COc1cccc(C(=O)Nc2nnc(S(=O)(=O)N3CCOCC3)s2)c1,-4.33% (inactive)
8,COc1ccc(/C=N/Nc2ccccc2C(=O)O)cc1,38.9% (active)
9,C/C(CC(=O)Nc1ccc(Cl)cc1)=N\NC(=O)C(=O)NCCO,7.42% (inactive)
10,N#C[C@]1(S(=O)(=O)c2ccccc2)C[C@@H]2ON=C(c3cccc(Br)c3)[C@@H]2C1,0.173% (inactive)
11,Nn1c(SCc2ccccc2)nnc1C1CCCCC1,38.2% (active)
12,CCOC(=O)c1c(NC(=O)/C=C/c2ccco2)sc(C)c1C,-2.54% (inactive)
13,COc1ccnc2c1c(=O)n(Cc1cccc(F)c1)c(=O)n2C,6.46% (inactive)
14,FC(F)(F)c1cc(-c2ccco2)nc(NCc2ccc(Cl)cc2)n1,-4.49% (inactive)
15,Cc1oc2cc(Br)c(O)c(Br)c2c1C(=O)c1ccccc1,13.7% (inactive)
16,Cc1cccc(Cn2cnc3c(N)c(C)c(C)cc32)c1,-6.87% (inactive)
17,Cc1ccc(-c2nc(SCC(=O)Nc3ccccc3OC(F)F)c3c(C)c(C(=O)O)sc3n2)cc1,-2.74% (inactive)
18,COC(=O)c1ccc(CSc2ccccc2C)o1,-1.75% (inactive)
19,N=c1c2c3c(sc2nc2n1CCCCC2)CCCC3,15% (inactive)
20,O=S(=O)(/N=C(/Nc1ccccn1)c1ccccc1)c1ccc(Cl)cc1,15.2% (active)
21,COC(=O)[C@H](Cc1ccccc1)NC(=O)N1CC(C)OC(C)C1 (some centres not stated),0.915% (inactive)
22,COc1ccc(CCN(C)C(=O)C23CC4CC(CC(Cl)(C4)C2)C3)cc1OC,6.24% (inactive)
23,CC(C)NC(=O)C(c1ccc(F)cc1)N(C(=O)CCC(=O)Nc1ccccn1)c1ccccc1F (configuration not stated),-2.11% (inactive)
24,Cc1ccccc1NC(=S)NNC(=O)c1cccc(Br)c1,17.3% (active)
25,COc1ccc(COCCN2CCN(S(=O)(=O)c3ccccc3)CCC2=O)cc1,-3.54% (inactive)

row,Compound,max response
1,Cc1ccccc1OCCC(=O)OCC(=O)NC(C)c1ccccc1 (configuration not stated),1.95% (inactive)
2,O=C(c1cc(-c2cccc(O)c2)on1)N1CCc2ccccc2C1,7.88% (inactive)
3,CC(C(=O)NCCc1ccc(S(N)(=O)=O)cc1)N1C(=O)CC(C)(C)Sc2ccccc21 (configuration not stated),-1.15% (inactive)
4,COc1ccc(-c2csc(Nc3ccccn3)n2)cc1,40.4% (active)
5,COc1cc(CC(=O)N2CCC(n3nccc3NC(=O)C3CC3)CC2)cc(OC)c1OC,-1.39% (inactive)
6,CCOC(=O)[C@@H]1[C@H]2COc3ccc(Br)cc3[C@H]2N2C(=O)N(c3ccc(Cl)cc3)C(=O)[C@@]12C,-3.81% (inactive)
7,COC(=O)CN1C(=O)[C@H]2[C@@H](C3CC3)N3C(=O)CN(Cc4ccc(-c5ccccc5)cc4)C(=O)[C@@]3(Cc3ccccc3)[C@H]2C1=O,-3.99% (inactive)
8,CNc1ccc(SC#N)cc1,-2% (inactive)
9,CC1CCc2c(sc3nc4n(c(=O)c23)CCS4)C1 (configuration not stated),31.9% (inactive)
10,Cc1ccccc1CN1CCN(C(=O)c2cccc(F)c2)CC1,-3.46% (inactive)
11,CN1CCN(CCCCOc2cccc3ccccc23)CC1,2.51% (inactive)
12,CCOC(=O)c1nn(-c2cccc(C)c2)cc1C(=O)c1ccccc1,43.2% (active)
13,CCOCCOC(=O)C(C)Oc1ccc(Oc2ncc(C(F)(F)F)cc2Cl)cc1 (configuration not stated),0.288% (inactive)
14,Cc1cccc(NC(=O)C(C)N2C(=O)C3C4CC(C(Br)C4Br)C3C2=O)c1 (configuration not stated),-1.4% (inactive)
15,Cc1nc(-c2ccc(Cl)cc2)sc1C(=O)CBr,24.4% (active)
16,CCOc1ccc(OCCSc2nc3ccccc3n2CC(=O)O)cc1,-2.45% (inactive)
17,Cc1[nH]n(-c2cccc(Cl)c2)c(=O)c1-c1ccc(Cl)cc1,12.1% (inactive)
18,O=c1c(Cl)c(NCc2ccc(F)cc2Cl)cnn1C12CC3CC(CC(C3)C1)C2,-2.73% (inactive)
19,COc1ccc(CCOC(=O)CNC(=O)c2ccc(Cl)cc2Cl)cc1,7.31% (inactive)
20,COc1ccc(-c2nn(-c3ccccc3)cc2C(=O)Nc2nccs2)cc1OC,-1.49% (inactive)
21,Cc1c(NS(=O)(=O)c2ccc(NC3CCCC3)c([N+](=O)[O-])c2)c(=O)n(-c2ccccc2)n1C,-1.22% (inactive)
22,COc1ccc2c(c1)C=CC1(O2)N(CCO)c2ccccc2C1(C)C (configuration not stated),26% (active)
23,COc1ccc(C2CC(c3ccc([N+](=O)[O-])cc3)=NN2C(C)=O)cc1 (configuration not stated),24.5% (active)
24,Cc1ccc(S(=O)(=O)/N=C(/Nc2ccccn2)c2ccc(Cl)cc2)cc1,18.6% (active)
25,CC/C(=N\NC(=O)c1c(C)nc2ccccn12)c1ccc(Cl)cc1,6.12% (inactive)

row,Compound,max response
1,CCOc1ccc(C2NC(=S)NC3=C2CCc2ccccc23)cc1 (configuration not stated),54.2% (active)
2,COc1ccc(N(Cc2cc3cc(OC)ccc3[nH]c2=O)S(C)(=O)=O)cc1,-1.64% (inactive)
3,COc1ccc(S(=O)(=O)NCC(=O)NC2CC2)cc1OC,-2.51% (inactive)
4,COc1ccc(CN(C)C(=O)c2cc(-c3ccc(C)cc3C)nc3ccccc23)c(OC)c1OC,9.76% (active)
5,O=C(NCCCN1CCOCC1)c1cc2c(s1)CCC2,15.4% (active)
6,CCOC(=O)CSc1nnc(-c2cccc(Br)c2)o1,-2.27% (inactive)
7,CC(C)n1c(O)c(N=Nc2ccccn2)c2ccccc21,4.74% (inactive)
8,O=C(O)c1ccc(/C=C2\SC(=S)N(NC(=O)c3ccc(Br)cc3)C2=O)cc1,-2.52% (inactive)
9,O=C(Nc1cccc(NC(=O)c2cccc(F)c2)c1)c1ccccc1,9.34% (inactive)
10,CCCOC(=O)c1cc2ccccc2oc1=O,11.4% (inactive)
11,COc1cccc2sc(N(CCCN(C)C)C(=O)C(c3ccccc3)c3ccccc3)nc12,-11.2% (inactive)
12,O=C(CN1C(=O)C2C3C=CC(C3)C2C1=O)Nc1nc(-c2ccccn2)cs1 (configuration not stated),-1.06% (inactive)
13,CC(Sc1nnc2c(n1)C1CCC2(C)C1(C)C)C(=O)Nc1ccccc1 (configuration not stated),-1.8% (inactive)
14,CC(NC(=O)C(=O)Nc1nccs1)c1ccccc1 (configuration not stated),-0.875% (inactive)
15,Cc1ccc(S(=O)(=O)NCC(=O)N(CC(=O)NCC2CCCO2)c2cccc(F)c2)cc1 (configuration not stated),1.36% (inactive)
16,O=C(Cc1cccs1)N/N=C/c1ccc(OCc2ccccc2)cc1,-2.21% (inactive)
17,CCOc1ccc(NC(=S)NC(=O)/C=C/c2ccc(OC)cc2)c([N+](=O)[O-])c1,9.22% (inactive)
18,CC(=O)NC(CC(=O)Nc1nc(-c2ccccc2)c(C(C)=O)s1)c1ccccc1 (configuration not stated),-6.12% (inactive)
19,O=C(NCCc1ccccn1)c1nc(Cn2cc([N+](=O)[O-])cn2)no1,-3.93% (inactive)
20,Cc1ccc(NS(=O)(=O)c2c(C)[nH]c(C)c2C(=O)N2CCCCC2)c(C)c1,18% (inactive)
21,Cc1cccc(NC(=O)c2ccc3nsnc3c2)c1C,10.4% (active)
22,COc1ccc(C2C3=C(CCCC3=O)N(CC(=O)O)C3=C2C(=O)CCC3)cc1,-0.955% (inactive)
